Outcome and AC50 data for seven compounds are collected here from PubChem BioAssay (EPA / NIEHS).

A word on the AC50: it is the concentration at which the activity in the assay is half-maximal.

Structures are written as SMILES. Active and inactive are the calls of the source. The calls were made as follows: active = hit-call score of the fitted dose curve at least 0.9, where 1 is the maximum; inactive = score below 0.9.

Assay [1] is described as follows: APR_HepG2_CellCycleArrest_24hr: Apredica 24-hour HepG2 Assay for Cell Cycle Arrest (AID 2282905).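 Also: cell cycle arrest scored as ratio of 2N to 4N nuclear DNA content.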 The following applies: imaging, actives raise or lower the signal. The procedure, abridged: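 After 24 h exposure at 0.39–200 uM in 0.5% DMSO, fixed cells received Hoechst 33342 staining. Imaging quantified per-nucleus DNA content; gain or loss fitted against DMSO controls.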

Assay [2] is described as follows: APR_HepG2_NuclearSize_24hr: Apredica 24-hour HepG2 Assay for Nuclear Size (AID 2282907). The conditions noted are these: high-content imaging, actives raise or lower the signal. Put shortly: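 Nuclear size from Hoechst 33342-stained, formaldehyde-fixed HepG2 nuclei imaged by high-content microscopy, after 24 h dosing at ten concentrations from 0.39 to 200 uM in 0.5% DMSO; gain or loss relative to DMSO baseline.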

Assay [3] can be described thus: APR_HepG2_CellLoss_24hr: Apredica 24-hour HepG2 Assay for Cell Loss (AID 2282908).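 As to AC50: fit in both directions so a hit may be cell loss or gain.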 The conditions noted are these: high-content imaging. The procedure, abridged:
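Nuclei stained with Hoechst 33342 after formaldehyde fixation (3.7%) were imaged at 20x to count cells. Exposure lasted 24 hr, at ten concentrations from 0.39 to 200 uM in duplicate, with 0.5% v/v DMSO. Fit bidirectional, relative to DMSO.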

Assay [4] can be described thus: APR_HepG2_MicrotubuleCSK_24hr: Apredica 24-hour HepG2 Assay for Microtubule CSK Stabilty (AID 2282909). The conditions noted are these: HepG2 microtubule cytoskeleton imaging, actives raise or lower the signal. The procedure, abridged: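 Fixed HepG2 cells were stained for alpha-tubulin and imaged after 24 hr exposure to ten concentrations spanning 0.39–200 uM in 0.5% DMSO. Signal change was fitted in both directions relative to DMSO; taxol was the positive control.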

Assay [5] can be described thus: APR_HepG2_MitoticArrest_24hr: Apredica 24-hour HepG2 Assay for Mitotic Arrest (AID 2282910). The conditions noted are these: high-content imaging, actives raise or lower the signal. Put shortly:
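Treatment lasted 24 hr in the human HepG2 line at 0.39–200 uM, solvent held at 0.5% DMSO. Fixed cells were stained with Hoechst 33342 and anti-phospho-histone H3, imaged at 20x, and analysed by gain- or loss-of-signal fitting against DMSO.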

Assay [6] is described as follows: APR_HepG2_MitoMembPot_24hr: Apredica 24-hour HepG2 Assay for Mitochondrial Membrane Potential (AID 2282911). The following applies: imaging, actives raise or lower the signal. Put shortly:
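HepG2, 24 hr dosing, 10 concentrations 0.39–200 uM, 0.5% DMSO final. Live-cell MitoTracker Red CMXRos 250 nM 30 min, then 3.7% formaldehyde fix. HCS fluorescence imaging, 20x; bidirectional fit vs DMSO baseline.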

A short description of assay [7]: APR_HepG2_MitoMass_24hr: Apredica 24-hour HepG2 Assay for Mitochondrial Mass (AID 2282912). The following applies: high-content imaging, actives raise or lower the signal. The procedure, abridged: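 Endpoint is MitoTracker Red CMXRos (250 nM, 30 min, pre-fixation) intensity from 20x high-content imaging, nuclei located by Hoechst. Human HepG2 cells received ten concentrations from 0.39 to 200 uM in 0.5% DMSO for 24 hr, duplicate wells. Bidirectional fit relative to DMSO.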

Assay [8] is described as follows: APR_HepG2_p53Act_24hr: Apredica 24-hour HepG2 Assay for p53 Activation (AID 2282913).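 Also: p53 protein immunofluorescence averaged per cell in HepG2 with Hoechst nuclei.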 The conditions noted are these: high-content imaging, actives raise or lower the signal. Put shortly:
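Read-out: Cy5 immunofluorescence for p53 in fixed, permeabilized HepG2, imaged by HCS with Hoechst-defined nuclei. Dosing was 24 hr at 0.39–200 uM in 0.5% DMSO. Curves were fitted bidirectionally relative to DMSO.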

A short description of assay [9]: APR_HepG2_CellCycleArrest_72hr: Apredica 72-hour HepG2 Assay for Cell Cycle Arrest (AID 2282914). The following applies: high-content imaging, actives raise or lower the signal. Put shortly: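 HepG2, 72 hr exposure, 10-point 0.39–200 uM, duplicate, 0.5% DMSO final. Fix 3.7% formaldehyde 30 min RT, Triton X-100 0.5%, Hoechst 33342 2 ug/mL. ArrayScan 20x, six fields/well; DNA content per nucleus; bidirectional fit vs DMSO.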

Assay [10] is described as follows: APR_HepG2_P-H2AX_72hr: Apredica 72-hour HepG2 Assay for H2AX Phosphorylation (AID 2282916).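 Also: phospho-histone H2A.x immunostain intensity per cell marking DNA damage.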 The conditions noted are these: imaging, actives raise or lower the signal. Put shortly: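 Phospho-histone H2A.x immunofluorescence, multiplexed with Hoechst and c-Jun, quantified by high-content imaging. Compounds applied to HepG2 for 72 h across ten concentrations (0.39–200 uM, 0.5% DMSO), in duplicate; DMSO baseline.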

Assay [11] is described as follows: APR_HepG2_MitoticArrest_72hr: Apredica 72-hour HepG2 Assay for Mitotic Arrest (AID 2282918). The following applies: high-content imaging, actives raise or lower the signal. The procedure, abridged:
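HepG2, 72 hr exposure, 0.39–200 uM in duplicate, 0.5% v/v DMSO final. Formaldehyde-fixed, Triton-permeabilized, anti-phospho-histone H3/FITC plus Hoechst. ArrayScan imaging at 20x; curves fit bidirectionally against DMSO baseline.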

Assay [12] can be described thus: APR_HepG2_MicrotubuleCSK_72hr: Apredica 72-hour HepG2 Assay for Microtubule CSK Stabilty (AID 2282919). The following applies: HepG2 microtubule cytoskeleton, high-content imaging, actives raise or lower the signal. The procedure, abridged: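 Ten-point dosing (0.39–200 uM, 0.5% DMSO) of HepG2 for 72 hr, with taxol as the cytoskeletal positive control. The cells were formaldehyde-fixed and then stained with alpha-tubulin/Cy5 and Hoechst. Imaging at 20x used a −2 um Z offset for tubulin.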

Assay [13] can be described thus: APR_HepG2_P-H2AX_24hr: Apredica 24-hour HepG2 Assay for H2AX Phosphorylation (AID 2282920). The conditions noted are these: high-content imaging, actives raise or lower the signal. The procedure, abridged: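 HCS fluorescence imaging of phospho-H2A.x immunostain (with Hoechst 33342 nuclear counterstain) in HepG2 after 24 hr compound exposure; 10 concentrations, 0.39–200 uM, duplicate wells, 0.5% v/v DMSO. Gain or loss of signal fitted relative to DMSO baseline.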

Assay [14] is described as follows: APR_HepG2_StressKinase_72hr: Apredica 72-hour HepG2 Assay for Stress Kinase (AID 2282921). The conditions noted are these: HepG2 stress kinase (phospho-c-Jun) imaging, actives raise or lower the signal. The procedure, abridged: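 Stress kinase signal is phospho-c-Jun immunofluorescence (1:500 primary, Cy3 secondary) in fixed, permeabilized human HepG2 cells imaged at 20x. Exposure lasted 72 hr over ten concentrations from 0.39 to 200 uM, 0.5% DMSO, in duplicate. Bidirectional fit versus DMSO.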

Assay [15] can be described thus: APR_HepG2_StressKinase_24hr: Apredica 24-hour HepG2 Assay for Stress Kinase (AID 2282922). The conditions noted are these: HepG2 stress kinase (phospho-c-Jun) imaging, actives raise or lower the signal. Put shortly: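 After 24 hr compound treatment (up to 200 uM, final DMSO 0.5% v/v), HepG2 cells are fixed and multiplex-labeled; phospho-c-Jun intensity is captured by high-content fluorescence imaging and analyzed relative to DMSO.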

The nature of assay [16]: APR_HepG2_p53Act_72hr: Apredica 72-hour HepG2 Assay for p53 Activation (AID 2282923).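 Also: average cellular p53 protein immunofluorescence intensity in HepG2 cells.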 The conditions noted are these: high-content imaging, actives raise or lower the signal. Put shortly:
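After 72 h with compound (ten points, 0.39 to 200 uM, final DMSO 0.5% v/v), fixed HepG2 cells were labelled with sheep anti-p53 and Hoechst 33342 and imaged; gain or loss versus DMSO scored.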

The nature of assay [17]: APR_HepG2_MitoMass_72hr: Apredica 72-hour HepG2 Assay for Mitochondrial Mass (AID 2282924).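 Also: MitoTracker Red CMXRos stain intensity per cell imaged as mitochondrial mass.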 The following applies: high-content imaging, actives raise or lower the signal. Put shortly: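 Steps: treat HepG2 72 hr (0.39–200 uM, duplicate wells); load MitoTracker Red CMXRos, 250 nM, 30 min; fix with 3.7% formaldehyde, permeabilise with 0.5% Triton X-100; capture images, nuclei via Hoechst 33342; fit bidirectionally against DMSO.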

Assay [18] can be described thus: APR_HepG2_NuclearSize_72hr: Apredica 72-hour HepG2 Assay for Nuclear Size (AID 2282925). The conditions noted are these: high-content imaging, actives raise or lower the signal. Put shortly:
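Compounds (0.39–200 uM, final DMSO 0.5%) were applied to HepG2 for 72 hr. Cells were then formaldehyde-fixed, permeabilized and labelled with Hoechst 33342. Nuclear diameter was quantified from six images per well.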

Assay [19] is described as follows: APR_HepG2_MitoMembPot_72hr: Apredica 72-hour HepG2 Assay for Mitochondrial Membrane Potential (AID 2282917). The conditions noted are these: imaging, actives raise or lower the signal. The procedure, abridged: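 HepG2 cells exposed 72 h to compounds at 0.39–200 uM (0.5% v/v DMSO, duplicates); MitoTracker Red CMXRos 250 nM loaded 30 min before 3.7% formaldehyde fixation, imaged by HCS fluorescence. Bidirectional fit versus DMSO.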

Regarding `CCCCCCCCCCCO`, the compound was called inactive in assay [1], in assay [2], in [4], in assay [7], in [9] and in assay [10]. Also, the result in assay [12], in assay [14], in assay [15], in assay [16], in assay [17] and in assay [18] was inactive. In addition, the half-maximal activity concentration (AC50) was 103 µM (active) in [3]; 104 µM (active) in [5]; 110 µM (active) in assay [6]; 107 µM (active) in assay [8]; 105 µM (active) in assay [11]; 100 µM (active) in [13].
In the case of `CCCCCCCCN(C)CCCCCCCC`, the result in [1], in assay [2], in [3], in assay [4], in assay [5] and in assay [6] was inactive. For the same compound, the call in [7], in assay [8], in assay [9], in [10], in assay [19] and in [11] was inactive. Moreover, the call in assay [12], in assay [13], in assay [14], in [15], in assay [16] and in [17] was inactive. For the same compound, the outcome in assay [18] was inactive.
As for `COc1ccc2cc(S(=O)(=O)N[C@H](CC(=O)N[C@H](Cc3ccc(CN4[C@H](C)CCC[C@@H]4C)cc3)C(=O)N(C)C(C)C)c3ccc4c(c3)OCO4)ccc2c1`, the compound was classed as inactive in [1], in assay [6], in assay [9], in assay [12], in assay [15] and in assay [18]. Moreover, the AC50 in assay [2] was 28.7 µM (active); in [3] it was 39.6 µM (active); in [4] it was 7.6 µM (active); in [5] it was 16 µM (active); in assay [7], 12.7 µM (active); in [8] it was 20.4 µM (active). Moreover, the AC50 is 13.7 µM (active) in assay [10]; 11.1 µM (active) in assay [11]; 21.8 µM (active) in assay [13]; 13.6 µM (active) in [14]; 10.7 µM (active) in [16]; 45 µM (active) in assay [17].
On to `Cc1cc2c(cc1C(F)(F)F)N(C(=O)Nc1ccc(Oc3cccnc3C)nc1)CC2`, for which the AC50 in [1] was 2.58 µM (active); in [3], 50.2 µM (active); in [4], 43.6 µM (active); in assay [5], 56.2 µM (active); in assay [8], 45.7 µM (active); in assay [10], 22.2 µM (active). Further, the AC50 is 46.3 µM (active) in [11]; 38.4 µM (active) in [12]; 43 µM (active) in [13]; 20.1 µM (active) in assay [14]; 26.2 µM (active) in assay [15]; 27.8 µM (active) in assay [16]. The compound was called inactive in assay [2], in [6], in assay [7], in assay [9], in assay [19] and in assay [17]. The compound was called inactive in assay [18].
On to `COc1cccc([C@H](O)C2CCN(CCc3ccc(F)cc3)CC2)c1OC`, for which the concentration at half-maximal activity (AC50) is 75.2 µM (active) in assay [1], 102 µM (active) in assay [11] and 103 µM (active) in [12]. Further, the result in [2], in assay [3], in [4], in assay [5], in assay [6] and in [7] was inactive. Moreover, the result in [8], in [9], in [10], in assay [19], in [13] and in assay [14] was inactive. Besides, the call in assay [15], in assay [16], in assay [17] and in assay [18] was inactive.
Consider `CN(C)C(=O)C1(N2CCCCC2)CCN(CC[C@@]2(c3ccc(Cl)c(Cl)c3)CN(C(=O)c3ccccc3)CCO2)CC1`, for which the compound was called inactive in [1], in assay [6], in [12], in assay [14], in [15] and in assay [17]. In addition, the AC50 is 20.9 µM (active) in assay [2]; 15.7 µM (active) in assay [3]; 65.2 µM (active) in [4]; 13.1 µM (active) in [5]; 7.74 µM (active) in [7]; 22.9 µM (active) in [8]. For the same compound, the half-maximal activity concentration (AC50) is 67.3 µM (active) in assay [9]; 12.3 µM (active) in assay [10]; 6.87 µM (active) in [11]; 19.6 µM (active) in [13]; 20.2 µM (active) in assay [16]; 6.79 µM (active) in assay [18].
As to `O=C(OCCCCCCOC(=O)c1ccccc1)c1ccccc1`, the call in assay [1], in assay [2], in assay [3], in assay [4], in assay [5] and in [6] was inactive. For the same compound, the result in assay [7], in [8], in [9], in assay [10], in assay [11] and in assay [12] was inactive. The call in [13], in [14], in [15], in [16], in assay [17] and in [18] was inactive.
